From PubChem BioAssay (Tox21)
Inconclusive results are not listed. Activity calls are given as the source filed them. Calls come from the whole dose curve; as a rule, active = well fitted curve in the direction sought with a large enough effect in the repeat runs; inconclusive = weak or mixed curves; inactive = no such curve, though single readings can be large; an effect the other way counts as inactive or inconclusive.

Tests used:
[1] = A CellTox Green Cytotoxicity Assay to monitor cytotoxicity in HepG2 cells - 0 hour (AID 1224882); note: nearly all actives have a fitted effect of over 35% in size
Procedure, shortened: (§1)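 Real-time, homogeneous cytotoxicity readout: dead-cell DNA staining by CellTox Green in HepG2 monolayers, fluorescence measured at timed intervals up to 40 h of continuous compound exposure.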

[2] = A CellTox Green Cytotoxicity Assay to monitor cytotoxicity in HepG2 cells - 32 hour (AID 1224883); note: nearly all actives have a fitted effect of over 50% in size
Procedure, shortened: as §1

[3] = A CellTox Green Cytotoxicity Assay to monitor cytotoxicity in HEK293 cells - 8 hour (AID 1224884); note: nearly all actives have a fitted effect of over 35% in size
Procedure, shortened: (§2)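 Cytotoxicity was tracked continuously in HEK293 cells by a DNA-binding dye excluded from viable cells. Compounds were transferred in DMSO 5 h after seeding; fluorescence was recorded at intervals up to 40 h.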

[4] = qHTS RealTime-Glo MT Cell Viability Assay in HepG2 cells - 16 hour (AID 1224885); note: nearly all actives have a fitted effect of over 50% in size
Procedure, shortened: (§3)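 qHTS, HepG2, 600 cells/well, RealTime-Glo (NanoLuc + prosubstrate) added with cells; 5 h preincubation; DMSO compound addition; 37 C; luminescence at 0/8/16/24/32/40 h.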

[5] = qHTS RealTime-Glo MT Cell Viability Assay in HEK293 cells - 24 hour (AID 1224886); note: top concentration of the series differs between compounds; nearly all actives have a fitted effect of over 50% in size
Procedure, shortened: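 Assay medium contained NanoLuc luciferase plus cell-permeant prosubstrate, added with HEK293 cells at 600 cells/well. After 5 h at 37 C/5% CO2 compounds were added; plates stayed at 37 C for 40 h with serial luminescence reads.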

[6] = qHTS RealTime-Glo MT Cell Viability Assay in HEK293 cells - 8 hour (AID 1224887); note: top concentration of the series differs between compounds; nearly all actives have a fitted effect of over 50% in size
Procedure, shortened: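 Nonlytic bioluminescent viability monitoring. HEK293 at 600 cells/well with reagent; 5 h settle; compound transfer by pintool; plates held at 37 C and read at set time points.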

[7] = A CellTox Green Cytotoxicity Assay to monitor cytotoxicity in HEK293 cells - 16 hour (AID 1224888); note: nearly all actives have a fitted effect of over 35% in size
Procedure, shortened: as §2

[8] = qHTS RealTime-Glo MT Cell Viability Assay in HepG2 cells - 0 hour (AID 1224889); note: nearly all actives have a fitted effect of over 50% in size
Procedure, shortened: as §3

[9] = A CellTox Green Cytotoxicity Assay to monitor cytotoxicity in HepG2 cells - 8 hour (AID 1224890); note: nearly all actives have a fitted effect of over 45% in size
Procedure, shortened: as §1

[10] = qHTS assay to identify small molecule antagonists of the estrogen receptor alpha (ER-alpha) signaling pathway using the BG1 cell line in the presence of 0.1 nM 17-beta-estradiol - cell viability counter screen (AID 1259241); note: nearly all actives have a fitted effect of over 40% in size
Procedure, shortened: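 Cells were plated and left 24 hr, compounds in DMSO were pinned in, 17beta-estradiol was added to 0.1 nM final, and after 22 hr CellTiter-Fluor reagent was added for 30 min before fluorescence was read.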

Measured: Potency

COCCOCCOCCOCCOC
inactive: [1] | [2] | [3] | [4] | [5] | [6] | [7] | [8] | [9] | [10]

N#CCCNCCC#N
inactive: [1] | [2] | [3] | [4] | [5] | [6] | [7] | [8] | [9] | [10]

Nc1cnn([C@@H]2O[C@H](CO)[C@@H](O)[C@H]2O)c(=O)n1
inactive: [1] | [2] | [3] | [4] | [5] | [6] | [7] | [8] | [9] | [10]

CC(C)c1cccc(C(C)C)c1NC(=O)NS(=O)(=O)c1cc(C(C)(C)O)co1
inactive: [1] | [2] | [3] | [4] | [5] | [6] | [7] | [8] | [9] | [10]

N#CCc1cccc(C(F)(F)F)c1
inactive: [1] | [2] | [3] | [4] | [5] | [6] | [7] | [8] | [9] | [10]

ClC(Cl)(Cl)c1ccc(C(Cl)(Cl)Cl)cc1
inactive: [1] | [2] | [3] | [4] | [5] | [6] | [7] | [8] | [9] | [10]

Cl/C(=C\n1cncn1)c1ccc(Cl)cc1Cl
inactive: [1] | [2] | [3] | [4] | [5] | [6] | [7] | [8] | [9] | [10]

COC(=O)C(C)=O
inactive: [1] | [2] | [3] | [4] | [5] | [6] | [7] | [8] | [9] | [10]

CC(C)CCCCCCOC(=O)c1ccc(C(=O)OCCCCCCC(C)C)c(C(=O)OCCCCCCC(C)C)c1
inactive: [1] | [2] | [3] | [4] | [5] | [6] | [7] | [8] | [9] | [10]

COC(Cc1ccccc1)OC
inactive: [1] | [2] | [3] | [4] | [5] | [6] | [7] | [8] | [9] | [10]

COc1ccccc1OC(=O)Oc1ccccc1OC
inactive: [1] | [2] | [3] | [4] | [5] | [6] | [7] | [8] | [9] | [10]

CCCCCC(CO)CCC (stereo not given)
inactive: [1] | [2] | [3] | [4] | [5] | [6] | [7] | [8] | [9] | [10]

O=C1Nc2cc(Cl)ccc2Oc2ccccc21
inactive: [1] | [2] | [3] | [4] | [5] | [6] | [7] | [8] | [9] | [10]

NC(=S)N/N=C/c1cccnc1
inactive: [1] | [2] | [3] | [4] | [5] | [6] | [7] | [8] | [9] | [10]

CCN(CC)CCNC(C(=O)OCCC(C)C)c1ccccc1 (stereo not given)
inactive: [1] | [2] | [3] | [4] | [5] | [6] | [7] | [8] | [9] | [10]

CCCCC(CC)(CO)CO
inactive: [1] | [2] | [3] | [4] | [5] | [6] | [7] | [8] | [9] | [10]

CC(=O)c1c(C)c([N+](=O)[O-])c(C(C)(C)C)c([N+](=O)[O-])c1C
inactive: [1] | [2] | [3] | [4] | [5] | [6] | [7] | [8] | [9] | [10]

O=C(CC(=O)c1ccccc1)c1ccccc1
inactive: [1] | [2] | [3] | [4] | [5] | [6] | [7] | [8] | [9] | [10]

C[Si](C)O[Si](C)(C)O[Si](C)(C)O[Si](C)C
inactive: [1] | [2] | [3] | [4] | [5] | [6] | [7] | [8] | [9] | [10]

O=C(O)/C=C/c1cnc[nH]1
inactive: [1] | [2] | [3] | [4] | [5] | [6] | [7] | [8] | [9] | [10]

FC(F)(F)C(F)(F)C(F)(F)C(F)(F)C(F)(F)C(F)(F)CCI
inactive: [1] | [2] | [3] | [4] | [5] | [6] | [7] | [8] | [9] | [10]

CC(C)(C)c1ccc(S)cc1
inactive: [1] | [2] | [3] | [4] | [5] | [6] | [7] | [8] | [9] | [10]
